Measured values published in PubChem BioAssay.
Values without a mark were called inactive.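 The calls were made as follows: active = luciferase signal above three times the same-plate solvent-only control wells; inactive = the rest.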

target: Mitogen-activated protein kinase 7 (Homo sapiens) (UniProt Q13164); assay: ERK5 transactivation activators in reporter cells, primary screen, cell-based, HTS (AID 1508626); details: HeLa Gal4-ERK5 transactivation, 18 h, at 5 µM, active compounds read high;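 also: luciferase driven by Gal4-ERK5 fusion binding five Gal4 sites before minimal TATA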
Sequence (Q13164 whole entry, looked up, the tested form may be a part): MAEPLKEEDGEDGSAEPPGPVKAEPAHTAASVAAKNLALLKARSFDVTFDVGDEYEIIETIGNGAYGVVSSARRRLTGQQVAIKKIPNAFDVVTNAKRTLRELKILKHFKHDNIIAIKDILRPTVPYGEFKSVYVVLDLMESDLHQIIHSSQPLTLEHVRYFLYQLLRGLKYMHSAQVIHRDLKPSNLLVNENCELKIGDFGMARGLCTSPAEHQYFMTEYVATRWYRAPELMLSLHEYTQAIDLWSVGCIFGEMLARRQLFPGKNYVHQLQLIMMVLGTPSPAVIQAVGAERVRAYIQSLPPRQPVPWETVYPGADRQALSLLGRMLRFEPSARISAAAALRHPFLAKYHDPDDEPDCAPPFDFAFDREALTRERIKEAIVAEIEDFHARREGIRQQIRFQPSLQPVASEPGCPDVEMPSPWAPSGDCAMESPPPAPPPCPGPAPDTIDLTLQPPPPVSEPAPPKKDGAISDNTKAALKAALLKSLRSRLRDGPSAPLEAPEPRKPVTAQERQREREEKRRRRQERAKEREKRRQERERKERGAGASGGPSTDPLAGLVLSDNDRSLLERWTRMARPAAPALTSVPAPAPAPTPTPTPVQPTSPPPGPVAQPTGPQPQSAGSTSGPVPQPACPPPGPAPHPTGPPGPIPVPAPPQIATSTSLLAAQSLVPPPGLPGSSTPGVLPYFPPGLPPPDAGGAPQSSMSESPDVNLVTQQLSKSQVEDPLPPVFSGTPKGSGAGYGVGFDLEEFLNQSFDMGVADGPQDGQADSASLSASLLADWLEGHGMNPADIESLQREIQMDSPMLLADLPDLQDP

| Structure (SMILES) | luciferase signal [AU] |
| --- | --- |
| COC(=O)C1=CO[C@@H](C)[C@@H]2CN3CC[C@@]4(C(=O)Nc5ccccc54)[C@@H]3C[C@H]12 | 24 |
| CC(=O)[C@H]1CC[C@H]2[C@@H]3CC[C@H]4C[C@H](O)CC[C@]4(C)[C@H]3CC[C@]12C | 24 |
| CC(=O)OC1CCC2(C)C(CCC3C2CCC2(C)C(C4=CC(=O)OC4)C(OC(C)=O)CC32O)C1 (configuration not stated) | 16 |
| COC1=C[C@]23CCCN2CCc2cc4c(cc2[C@@H]3[C@@H]1O)OCO4 | 56 |
| C=C[C@H]1CN2CC[C@H]1C[C@H]2[C@H](OC(=O)OCC)c1ccnc2ccc(OC)cc12 | 28 |
| CCC(C)C(=O)OC1C[C@@]2(C)[C@H](c3ccoc3)OC(=O)CC23OC2(C)OC34C(OC(=O)C(C)C)[C@@]3(O)[C@@H](OC(=O)C5(C)OC5C)[C@@]5(C)C[C@]3(O)[C@@](C)([C@H]5CC(=O)OC)C14O2 (some centres not stated) | 44 |
| CC(=O)O[C@@H]1CC[C@@]2(C)[C@@H](CC[C@@H]3[C@@H]2CC[C@]2(C)C(=O)CC[C@@H]32)C1 | 28 |
| C[C@]12CCC(=O)C[C@@H]1CC[C@@H]1[C@@H]2CC[C@]2(C)C(=O)CC[C@@H]12 | 68 |
| CC[C@H]1[C@@H]2C[C@H]3[C@@H]4N(C)c5ccccc5[C@]45C[C@@H]([C@H]2[C@H]5O)N3[C@@H]1O | 116 |
| CC(=O)O[C@H]1[C@H]2[C@@H](OC(=O)Cc3ccccc3)[C@@H](C)C[C@]2(OC(C)=O)C(=O)/C(C)=C/[C@@H]2[C@H](CC[C@@]13CO3)C2(C)C | 56 |
| CC(=O)O[C@@H]1[C@H]2CC[C@H]3[C@@](C)(O)[C@@H]4C[C@H](O)C(C)(C)[C@@]4(O)[C@@H](O)C[C@@]13C[C@@]2(C)O | 32 |
| CCN1C[C@]2(OC(=O)c3ccccc3NC(C)=O)CC[C@H](OC)[C@]34C1[C@H](C[C@H]23)[C@@]1(O)C[C@H](OC)[C@H]2C[C@@H]4[C@]1(O)[C@H]2OC | 84 |
| CC(=O)OC1C[C@@]2(C)[C@H](c3ccoc3)C[C@H]3O[C@]32[C@]2(C)C(=O)C(O)=C3C(C)(C)C(=O)C=C[C@]3(C)C12 (some centres not stated) | 12 |
| COc1cc2c(cc1OC)[C@@H]1C(=O)c3ccc4c(c3O[C@@H]1CO2)C[C@H](C(C)C)O4 | 152 |
| CC(=O)OCC1=C(C(=O)O)N2C(=O)[C@@H](NC(=O)CCCC(N)C(=O)O)[C@H]2SC1 (some centres not stated) | 56 |
| CC[C@@H](C)C(=O)O[C@H]1[C@H](O)[C@H]2[C@@H](CN3C[C@@H](C)CC[C@H]3[C@@]2(C)O)[C@@H]2C[C@]34O[C@]5(O)[C@@H](OC(=O)[C@](C)(O)[C@@H](C)O)CC[C@@]3(C)[C@@H]5[C@@H](OC(C)=O)[C@@H](OC(C)=O)[C@H]4[C@@]21O | 88 |
| CC(C)c1cc2c(c(O)c1O)[C@@]1(C(=O)O)CCCC(C)(C)[C@@H]1CC2 | 52 |
